Structures can show the parent of a compound that is named as a salt.
System: Saccharomyces cerevisiae BY4741 SeMeCo community
Assay: z-score of subpopulation abundance vs DMSO median, subpopulation auxotrophic for L; higher = larger share of this subpopulation than in DMSO controls
Conditions: 10 µM; 24 h; SM minimal medium; subpopulation (auxotrophy): L
Method: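 Fluorescent four-plasmid SeMeCo (self-establishing metabolically cooperating S. cerevisiae BY4741 community; plasmids pH-mRuby2, pL-mWasabi, pU-eCFP, pM-TagRFP657) was grown 24 h in minimal SM medium with each Selleck FDA-approved drug at 10 µM in 384-well plates. Cells were fixed and imaged by high-content confocal microscopy. For each auxotrophic subpopulation (and the prototroph), a z-score gives the deviation from the DMSO vehicle-control population median.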

Row | Structure (SMILES) | z-score of subpopulation abundance
1 | C=CC[C@]1(O)CC[C@H]2[C@@H]3CCC4=CC(=O)CCC4=C3C=C[C@@]21C [Altrenogest] | 0.59
2 | C[CH2][Hg][S]c1ccccc1C(=O)[O-].[Na+] [Thimerosal] | -2.54
3 | COC(=O)C1=CCCN(C)C1 [Arecoline HBr] | 0.3
4 | Cc1cc(O)ccc1Cl [Chlorocresol] | -0.62
5 | CC[N+](C)(CC)CCOC(=O)C(O)(c1ccccc1)c1ccccc1 [Methylbenactyzine Bromide] | -0.83
6 | N[C@@H]1C[C@H]1c1ccccc1 [Tranylcypromine (2-PCPA) HCl] | -0.64
7 | COc1ccc(C(CN(C)C)C2(O)CCCCC2)cc1 (centres undefined) [Venlafaxine HCl] | 0.66
8 | C[C@@H]1O[C@@H](O[C@H]2C[C@@H](O)[C@]3(CO)[C@H]4[C@H](O)C[C@]5(C)[C@@H](C6=CC(=O)OC6)CC[C@]5(O)[C@@H]4CC[C@]3(O)C2)[C@H](O)[C@H](O)[C@H]1O [Ouabain] | -0.43
9 | COc1ccc(C=O)cc1 [p-Anisaldehyde] | -0.63
10 | Cn1cc(C2=C(c3cn(C4CCN(Cc5ccccn5)CC4)c4ccccc34)C(=O)NC2=O)c2ccccc21 | -1.15
11 | CCCN1C[C@H](CSC)C[C@@H]2c3cccc4[nH]cc(c34)C[C@H]21 [Pergolide Mesylate] | 0.12
12 | CC(NC(C)(C)C)C(=O)c1cccc(Cl)c1 (centres undefined) [Amfebutamone (Bupropion) HCl] | 0.13
13 | CN1[C@@H]2CC[C@H]1C[C@@H](OC(=O)[C@H](CO)c1ccccc1)C2 [Hyoscyamine] | 0.64
14 | CC[C@@H](C(N)=O)N1CCCC1=O [Levetiracetam] | 0
15 | CCN(CC)CCOC(=O)C(O)(c1ccccc1)c1ccccc1 [Benactyzine hydrochloride] | 0.45
16 | CCCCCCCCCCCCCCCC[n+]1ccccc1 [Cetylpyridinium Chloride] | -2.16
17 | COc1cc2c(cc1OC)C1CC(=O)C(CC(C)C)CN1CC2 (centres undefined) [Tetrabenazine (Xenazine)] | 1.69

Row | Structure (SMILES) | z-score of subpopulation abundance
18 | CN1C(=O)COc2c(C(=O)NC3CN4CCC3CC4)cc(Cl)cc21 (centres undefined) [Azasetron HCl] | 0.07
19 | CC(C)N(CCC(C(N)=O)(c1ccccc1)c1ccccn1)C(C)C (centres undefined) [Disopyramide] | 2.35
20 | CC(C)=CCOc1c2occc2cc2ccc(=O)oc12 [Imperatorin] | 1.37
21 | COc1ccc(C(CN(C)C)C2(O)CCCCC2)cc1 (centres undefined) [Venlafaxine] | -0.75
22 | CC1(C)SC2C(N)C(=O)N2C1C(=O)O (centres undefined) [6-Aminopenicillanic acid] | -0.39
23 | CC[C@@]1(O)C(=O)OCc2c1cc1n(c2=O)Cc2cc3ccccc3nc2-1 [Camptothecin] | -0.35
24 | C#C[C@]1(O)C=C[C@H]2[C@@H]3CCC4=CC(=O)CC[C@@H]4[C@H]3CC[C@@]21CC [Gestodene] | 0.46
25 | COc1ccc2c(c1)[C@]13CCCC[C@@H]1[C@H](C2)N(C)CC3 [Dextromethorphan hydrobromide hydrate] | 0.57
26 | C=CCN1C[C@H](C(=O)N(CCCN(C)C)C(=O)NCC)C[C@@H]2c3cccc4[nH]cc(c34)C[C@H]21 [Cabergoline] | 0.36
27 | C[N+]12CCC(CC1)C(OC(=O)C(O)(c1ccccc1)c1ccccc1)C2 (centres undefined) [Clidinium Bromide] | 0.14
28 | CN(C)C(=O)Oc1cccc([N+](C)(C)C)c1 [Neostigmine Bromide] | 0.65
29 | CN(C)C(=O)Oc1ccc[n+](C)c1 [Pyridostigmine Bromide] | 0.3
30 | NC(=O)CN1CCCC1=O [Piracetam] | 1.45
31 | COc1ccc2c3c([nH]c2c1)C(C)=NCC3 [Harmaline] | 2.48
32 | Oc1cccc2cccnc12 [8-Hydroxyquinoline] | -1.01
33 | N#Cc1nn(-c2c(Cl)cc(C(F)(F)F)cc2Cl)c(N)c1[S+]([O-])C(F)(F)F (centres undefined) [Fipronil] | -0.6
34 | CCN1CC2(OC(=O)c3ccccc3NC(C)=O)CCC(OC)C34C1C(CC23)C1(O)CC(OC)C2CC4C1(O)C2OC (centres undefined) [Lappaconitine] | 0.34

Source: the supplement of paper PMC8975748
